# Legend:
# Assay in all cases: DAPPL (digital affinity profiling via proximity ligation, sequencing); 10 mM Tris-HCl pH 7.5, 50 mM NaCl, 1 mM DTT, 4% glycerol, room temperature, 30 min; GST-TFs on glutathione beads, 16-mer random dsDNA library, 0.1% formaldehyde crosslink after washing; high values mean tight binding
# FLI1 = target: T1, FLI1 (Homo sapiens, UniProt Q01543 1-452); conditions: protein: recombinant; tags: N-terminal GST; dsDNA, one strand shown
# T1 sequence: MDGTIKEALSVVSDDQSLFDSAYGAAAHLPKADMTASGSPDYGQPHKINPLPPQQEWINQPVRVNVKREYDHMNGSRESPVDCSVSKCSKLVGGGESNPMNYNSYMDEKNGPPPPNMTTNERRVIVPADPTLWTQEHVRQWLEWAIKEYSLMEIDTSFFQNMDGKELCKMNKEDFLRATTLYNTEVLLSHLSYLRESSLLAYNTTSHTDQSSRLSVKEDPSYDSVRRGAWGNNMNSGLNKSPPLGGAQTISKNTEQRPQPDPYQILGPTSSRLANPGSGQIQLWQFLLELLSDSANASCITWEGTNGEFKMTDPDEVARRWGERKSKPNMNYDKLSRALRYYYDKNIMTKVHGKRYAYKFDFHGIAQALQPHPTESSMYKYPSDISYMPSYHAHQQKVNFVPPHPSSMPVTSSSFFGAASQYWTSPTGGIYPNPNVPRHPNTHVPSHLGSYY
# Summary of the method: (§1)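 Human transcription factors carrying a GST fusion were produced in yeast, bound to glutathione beads, tagged with DNA barcodes and pooled together with a tag-only sample. Each pool was held with 200 nmole of a random double-stranded 16-mer DNA library in Tris/NaCl/DTT/glycerol buffer for 30 min at room temperature, then washed, crosslinked in 0.1% formaldehyde, proximity-ligated with BsaI/T4 ligase (1 h, 37 °C), PCR-amplified and sequenced on an Illumina NextSeq500. Binding signal is the read frequency of each hexamer for a given factor divided by its frequency in the tag-only sample.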
# ELK1 = target: T2, ELK1 (Homo sapiens, UniProt P19419 1-428); conditions: protein: recombinant; tags: N-terminal GST; dsDNA, one strand shown
# T2 sequence: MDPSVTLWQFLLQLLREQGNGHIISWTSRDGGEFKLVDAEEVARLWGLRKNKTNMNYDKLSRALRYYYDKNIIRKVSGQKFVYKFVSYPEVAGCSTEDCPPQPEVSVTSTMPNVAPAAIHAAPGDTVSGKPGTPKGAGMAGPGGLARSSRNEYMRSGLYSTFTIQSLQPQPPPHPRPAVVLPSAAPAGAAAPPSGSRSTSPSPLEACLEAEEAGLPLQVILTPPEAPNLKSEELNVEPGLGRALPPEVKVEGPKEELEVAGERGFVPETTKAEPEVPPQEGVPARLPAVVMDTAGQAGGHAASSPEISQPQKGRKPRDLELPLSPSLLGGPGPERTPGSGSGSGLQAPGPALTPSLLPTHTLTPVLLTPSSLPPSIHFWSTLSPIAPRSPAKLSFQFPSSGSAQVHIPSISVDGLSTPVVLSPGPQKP
# Summary of the method: as §1
# GABPA = target: T3, GABPA (Homo sapiens, UniProt Q06546 1-454); conditions: protein: recombinant; tags: N-terminal GST; dsDNA, one strand shown
# T3 sequence: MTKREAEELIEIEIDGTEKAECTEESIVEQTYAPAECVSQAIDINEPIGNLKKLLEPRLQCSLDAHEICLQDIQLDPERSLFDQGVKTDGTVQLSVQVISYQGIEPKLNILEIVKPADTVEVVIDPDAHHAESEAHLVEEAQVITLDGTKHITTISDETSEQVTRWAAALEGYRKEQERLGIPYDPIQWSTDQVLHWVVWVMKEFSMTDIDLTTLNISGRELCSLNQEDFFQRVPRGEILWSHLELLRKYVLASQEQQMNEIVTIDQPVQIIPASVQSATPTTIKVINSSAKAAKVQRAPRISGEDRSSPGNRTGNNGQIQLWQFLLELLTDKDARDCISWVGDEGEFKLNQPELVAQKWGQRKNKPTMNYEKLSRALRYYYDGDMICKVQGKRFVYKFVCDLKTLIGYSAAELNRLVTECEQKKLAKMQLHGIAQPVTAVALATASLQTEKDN
# Summary of the method: as §1
# ERG = target: T4, ERG (Homo sapiens, UniProt P11308 1-479); conditions: protein: recombinant; tags: N-terminal GST; dsDNA, one strand shown
# T4 sequence: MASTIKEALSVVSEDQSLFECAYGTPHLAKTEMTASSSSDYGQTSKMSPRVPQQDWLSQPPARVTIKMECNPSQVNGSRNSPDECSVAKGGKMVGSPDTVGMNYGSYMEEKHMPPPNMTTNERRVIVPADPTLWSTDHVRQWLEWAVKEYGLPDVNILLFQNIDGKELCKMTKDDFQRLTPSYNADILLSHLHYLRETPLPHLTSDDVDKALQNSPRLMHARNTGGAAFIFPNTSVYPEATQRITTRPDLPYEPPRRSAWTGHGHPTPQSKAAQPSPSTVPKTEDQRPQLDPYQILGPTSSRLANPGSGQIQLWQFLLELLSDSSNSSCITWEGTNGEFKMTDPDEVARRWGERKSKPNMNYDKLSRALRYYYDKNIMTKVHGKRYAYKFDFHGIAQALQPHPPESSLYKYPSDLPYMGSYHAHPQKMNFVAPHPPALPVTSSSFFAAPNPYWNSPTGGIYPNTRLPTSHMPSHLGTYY
# Summary of the method: as §1
# ELF1 = ELF1 (Homo sapiens, UniProt P32519 1-619); conditions: protein: recombinant; tags: N-terminal GST; dsDNA, one strand shown
# ELF1, sequence (P32519 whole entry): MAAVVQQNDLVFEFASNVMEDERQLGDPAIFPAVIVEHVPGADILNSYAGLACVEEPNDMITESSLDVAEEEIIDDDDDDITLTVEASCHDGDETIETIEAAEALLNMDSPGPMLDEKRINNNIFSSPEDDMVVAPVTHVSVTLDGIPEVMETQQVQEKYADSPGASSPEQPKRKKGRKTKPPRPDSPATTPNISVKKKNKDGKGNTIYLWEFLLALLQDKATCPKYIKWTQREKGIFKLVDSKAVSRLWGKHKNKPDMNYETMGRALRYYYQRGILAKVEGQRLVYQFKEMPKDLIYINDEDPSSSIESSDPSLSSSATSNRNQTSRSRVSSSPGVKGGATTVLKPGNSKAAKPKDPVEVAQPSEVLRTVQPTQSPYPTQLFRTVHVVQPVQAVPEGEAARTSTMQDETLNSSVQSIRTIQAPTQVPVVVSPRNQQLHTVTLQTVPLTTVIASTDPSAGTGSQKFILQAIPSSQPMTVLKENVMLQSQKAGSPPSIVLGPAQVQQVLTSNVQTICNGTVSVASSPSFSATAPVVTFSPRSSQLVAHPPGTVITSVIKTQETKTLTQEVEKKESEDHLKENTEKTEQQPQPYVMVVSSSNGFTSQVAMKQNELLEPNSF
# Summary of the method: as §1
# EHF = target: T5, EHF (Homo sapiens, UniProt Q9NZC4 1-300); conditions: protein: recombinant; tags: N-terminal GST; dsDNA, one strand shown
# T5 sequence: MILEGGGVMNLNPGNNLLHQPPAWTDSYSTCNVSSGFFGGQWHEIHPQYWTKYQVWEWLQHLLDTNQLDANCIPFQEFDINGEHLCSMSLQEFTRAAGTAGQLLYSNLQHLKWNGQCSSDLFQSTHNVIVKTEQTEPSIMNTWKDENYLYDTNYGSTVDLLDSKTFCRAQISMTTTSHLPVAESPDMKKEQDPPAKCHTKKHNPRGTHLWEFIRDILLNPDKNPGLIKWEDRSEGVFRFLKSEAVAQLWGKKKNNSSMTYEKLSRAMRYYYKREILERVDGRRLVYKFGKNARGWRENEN
# Summary of the method: as §1
# SPI1 = SPI1 (Homo sapiens, UniProt P17947 1-270); conditions: protein: recombinant; tags: N-terminal GST; dsDNA, one strand shown
# Summary of the method: as §1
# SPIB = SPIB (Homo sapiens, UniProt Q01892 1-262); conditions: protein: recombinant; tags: N-terminal GST; dsDNA, one strand shown
# SPIB, sequence (Q01892 whole entry): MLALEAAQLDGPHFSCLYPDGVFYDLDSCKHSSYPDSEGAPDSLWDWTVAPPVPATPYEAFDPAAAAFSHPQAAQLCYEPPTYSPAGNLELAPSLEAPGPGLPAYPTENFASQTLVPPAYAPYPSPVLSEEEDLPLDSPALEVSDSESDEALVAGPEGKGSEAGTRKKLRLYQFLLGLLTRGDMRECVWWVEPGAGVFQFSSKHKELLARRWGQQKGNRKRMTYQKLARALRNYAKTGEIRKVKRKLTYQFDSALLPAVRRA
# Summary of the method: as §1
# ELK3 = target: T6, ELK3 (Homo sapiens, UniProt P41970 1-407); conditions: protein: recombinant; tags: N-terminal GST; dsDNA, one strand shown
# T6 sequence: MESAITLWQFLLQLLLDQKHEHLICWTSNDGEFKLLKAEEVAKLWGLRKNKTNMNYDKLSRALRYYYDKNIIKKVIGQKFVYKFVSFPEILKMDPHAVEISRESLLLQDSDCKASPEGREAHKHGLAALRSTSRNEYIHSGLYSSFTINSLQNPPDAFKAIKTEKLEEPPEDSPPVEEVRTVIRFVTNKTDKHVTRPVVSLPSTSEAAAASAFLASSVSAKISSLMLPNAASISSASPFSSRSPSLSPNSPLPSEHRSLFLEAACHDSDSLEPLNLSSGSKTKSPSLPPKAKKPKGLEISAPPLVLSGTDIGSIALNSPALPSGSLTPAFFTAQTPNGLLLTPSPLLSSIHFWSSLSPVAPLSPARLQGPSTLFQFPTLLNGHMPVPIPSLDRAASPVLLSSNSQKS
# Summary of the method: as §1
# FEV = target: T7, FEV (Homo sapiens, UniProt Q99581 1-238); conditions: protein: recombinant; tags: N-terminal GST; dsDNA, one strand shown
# T7 sequence: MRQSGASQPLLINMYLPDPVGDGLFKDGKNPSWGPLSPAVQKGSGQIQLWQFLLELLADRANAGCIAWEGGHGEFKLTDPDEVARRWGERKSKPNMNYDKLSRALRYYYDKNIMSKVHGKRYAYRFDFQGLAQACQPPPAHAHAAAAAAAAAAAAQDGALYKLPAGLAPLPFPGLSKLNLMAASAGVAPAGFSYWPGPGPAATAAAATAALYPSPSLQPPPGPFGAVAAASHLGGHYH
# Summary of the method: as §1
# ETV5 = ETV5 (Homo sapiens, UniProt P41161 1-510); conditions: protein: recombinant; tags: N-terminal GST; dsDNA, one strand shown
# ETV5, sequence (P41161 whole entry): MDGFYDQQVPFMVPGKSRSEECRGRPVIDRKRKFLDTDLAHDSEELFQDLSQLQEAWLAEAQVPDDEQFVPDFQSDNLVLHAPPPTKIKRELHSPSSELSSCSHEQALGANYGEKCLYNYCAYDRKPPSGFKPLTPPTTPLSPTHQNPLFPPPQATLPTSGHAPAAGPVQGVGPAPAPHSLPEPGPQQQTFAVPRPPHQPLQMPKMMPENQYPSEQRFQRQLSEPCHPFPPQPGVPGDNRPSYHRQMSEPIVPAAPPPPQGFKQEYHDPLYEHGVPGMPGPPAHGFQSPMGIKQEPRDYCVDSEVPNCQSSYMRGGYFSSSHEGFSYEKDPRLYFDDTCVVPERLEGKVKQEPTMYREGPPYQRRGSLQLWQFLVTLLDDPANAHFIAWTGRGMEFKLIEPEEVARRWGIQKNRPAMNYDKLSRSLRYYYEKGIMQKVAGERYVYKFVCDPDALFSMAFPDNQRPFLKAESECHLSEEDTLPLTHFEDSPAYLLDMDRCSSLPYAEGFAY
# Summary of the method: as §1
# HSF1 = HSF1 (Homo sapiens, UniProt Q00613 1-529); conditions: protein: recombinant; tags: N-terminal GST; chain copies: 3; dsDNA, one strand shown
# HSF1, sequence (Q00613 whole entry): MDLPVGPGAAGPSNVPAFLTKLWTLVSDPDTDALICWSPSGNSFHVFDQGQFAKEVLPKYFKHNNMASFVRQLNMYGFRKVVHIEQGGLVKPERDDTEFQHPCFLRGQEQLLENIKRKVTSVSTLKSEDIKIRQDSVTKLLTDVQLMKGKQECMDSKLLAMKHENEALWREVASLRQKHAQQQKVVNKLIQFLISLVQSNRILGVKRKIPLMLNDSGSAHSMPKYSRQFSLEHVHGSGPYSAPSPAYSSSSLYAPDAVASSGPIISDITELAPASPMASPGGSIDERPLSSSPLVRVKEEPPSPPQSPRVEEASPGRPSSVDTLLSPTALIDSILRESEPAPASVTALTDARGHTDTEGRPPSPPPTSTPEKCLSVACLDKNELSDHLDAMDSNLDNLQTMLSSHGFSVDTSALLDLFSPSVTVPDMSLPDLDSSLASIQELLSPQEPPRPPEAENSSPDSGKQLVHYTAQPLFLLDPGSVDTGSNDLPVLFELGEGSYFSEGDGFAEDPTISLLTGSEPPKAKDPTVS
# Summary of the method: as §1
# SPIC = target: T8, SPIC (Homo sapiens, UniProt Q8N5J4 1-248); conditions: protein: recombinant; tags: N-terminal GST; dsDNA, one strand shown
# T8 sequence: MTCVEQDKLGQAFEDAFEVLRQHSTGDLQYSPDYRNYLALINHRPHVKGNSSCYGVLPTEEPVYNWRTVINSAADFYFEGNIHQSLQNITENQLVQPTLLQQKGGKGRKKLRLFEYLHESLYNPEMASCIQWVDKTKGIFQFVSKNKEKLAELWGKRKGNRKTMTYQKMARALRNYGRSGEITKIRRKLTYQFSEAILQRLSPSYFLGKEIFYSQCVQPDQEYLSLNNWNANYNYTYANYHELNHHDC
# Summary of the method: as §1
# ELF4 = ELF4 (Homo sapiens, UniProt Q99607 1-663); conditions: protein: recombinant; tags: N-terminal GST; dsDNA, one strand shown
# ELF4, sequence (Q99607 whole entry): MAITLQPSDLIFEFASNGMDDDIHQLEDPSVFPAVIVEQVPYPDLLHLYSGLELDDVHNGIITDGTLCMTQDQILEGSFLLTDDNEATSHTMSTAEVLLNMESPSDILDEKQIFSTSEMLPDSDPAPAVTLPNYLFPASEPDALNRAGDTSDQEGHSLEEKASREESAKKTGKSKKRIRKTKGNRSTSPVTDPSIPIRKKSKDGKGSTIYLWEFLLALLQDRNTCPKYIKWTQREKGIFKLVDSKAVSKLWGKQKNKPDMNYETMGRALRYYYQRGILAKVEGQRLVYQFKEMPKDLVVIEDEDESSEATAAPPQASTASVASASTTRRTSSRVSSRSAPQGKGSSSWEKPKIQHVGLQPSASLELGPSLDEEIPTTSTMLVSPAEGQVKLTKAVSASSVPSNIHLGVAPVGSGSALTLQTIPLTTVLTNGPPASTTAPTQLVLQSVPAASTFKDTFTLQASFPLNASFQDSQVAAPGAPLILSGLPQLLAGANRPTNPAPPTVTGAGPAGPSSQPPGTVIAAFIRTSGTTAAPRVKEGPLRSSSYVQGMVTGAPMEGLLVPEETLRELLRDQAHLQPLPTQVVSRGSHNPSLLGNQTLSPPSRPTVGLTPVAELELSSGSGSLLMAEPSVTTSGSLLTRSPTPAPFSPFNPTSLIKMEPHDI
# Summary of the method: as §1
# ELK4 = target: T9, ELK4 (Homo sapiens, UniProt P28324-2 1-405); conditions: protein: recombinant; tags: N-terminal GST; dsDNA, one strand shown
# T9 sequence: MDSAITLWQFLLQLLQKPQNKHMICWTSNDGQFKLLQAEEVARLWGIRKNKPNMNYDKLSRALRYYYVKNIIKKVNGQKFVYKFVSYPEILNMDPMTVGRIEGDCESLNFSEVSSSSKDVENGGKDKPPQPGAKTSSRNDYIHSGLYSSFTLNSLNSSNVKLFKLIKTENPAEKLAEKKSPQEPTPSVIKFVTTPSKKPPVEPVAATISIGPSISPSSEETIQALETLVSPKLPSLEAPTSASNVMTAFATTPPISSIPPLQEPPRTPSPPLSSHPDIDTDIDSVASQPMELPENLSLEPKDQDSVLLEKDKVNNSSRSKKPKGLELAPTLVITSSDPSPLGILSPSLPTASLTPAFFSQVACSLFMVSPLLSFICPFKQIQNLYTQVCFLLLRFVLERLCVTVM
# Summary of the method: as §1
# ETV2 = target: T10, ETV2 (Homo sapiens, UniProt O00321 1-342); conditions: protein: recombinant; tags: N-terminal GST; dsDNA, one strand shown
# T10 sequence: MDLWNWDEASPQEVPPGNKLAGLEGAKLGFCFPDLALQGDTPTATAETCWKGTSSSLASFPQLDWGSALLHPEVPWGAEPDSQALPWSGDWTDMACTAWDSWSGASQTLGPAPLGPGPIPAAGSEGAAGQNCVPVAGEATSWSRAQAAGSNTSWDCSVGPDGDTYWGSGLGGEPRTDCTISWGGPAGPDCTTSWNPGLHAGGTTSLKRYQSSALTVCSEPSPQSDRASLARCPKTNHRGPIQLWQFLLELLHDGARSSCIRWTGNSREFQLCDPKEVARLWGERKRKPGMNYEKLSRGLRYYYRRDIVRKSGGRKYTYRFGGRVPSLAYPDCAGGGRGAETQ
# Summary of the method: as §1
# ELF3 = target: T11, ELF3 (Homo sapiens, UniProt P78545 1-371); conditions: protein: recombinant; tags: N-terminal GST; dsDNA, one strand shown
# T11 sequence: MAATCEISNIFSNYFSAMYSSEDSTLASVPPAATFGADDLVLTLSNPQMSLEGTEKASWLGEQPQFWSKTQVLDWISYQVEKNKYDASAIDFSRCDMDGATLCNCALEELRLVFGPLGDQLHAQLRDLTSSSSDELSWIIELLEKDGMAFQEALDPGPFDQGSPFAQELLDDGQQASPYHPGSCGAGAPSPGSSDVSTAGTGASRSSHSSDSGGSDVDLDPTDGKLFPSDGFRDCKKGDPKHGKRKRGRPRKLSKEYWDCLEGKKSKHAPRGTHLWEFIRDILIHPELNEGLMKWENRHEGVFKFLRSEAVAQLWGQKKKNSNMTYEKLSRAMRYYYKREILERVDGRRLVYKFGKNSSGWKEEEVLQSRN
# Summary of the method: as §1
# CRX = CRX (Homo sapiens, UniProt O43186 1-299); conditions: protein: recombinant; tags: N-terminal GST; dsDNA, one strand shown
# CRX, sequence (O43186 whole entry): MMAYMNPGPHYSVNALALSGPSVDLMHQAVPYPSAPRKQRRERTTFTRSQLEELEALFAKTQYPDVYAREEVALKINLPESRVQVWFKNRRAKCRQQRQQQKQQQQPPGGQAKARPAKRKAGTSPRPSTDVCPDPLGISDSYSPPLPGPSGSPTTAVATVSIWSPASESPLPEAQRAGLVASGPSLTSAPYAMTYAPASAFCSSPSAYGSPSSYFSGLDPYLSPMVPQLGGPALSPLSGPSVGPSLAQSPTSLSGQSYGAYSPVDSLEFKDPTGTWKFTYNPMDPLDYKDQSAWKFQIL
# Summary of the method: as §1
# ETV1 = ETV1 (Homo sapiens, UniProt P50549 1-477); conditions: protein: recombinant; tags: N-terminal GST; dsDNA, one strand shown
# ETV1, sequence (P50549 whole entry): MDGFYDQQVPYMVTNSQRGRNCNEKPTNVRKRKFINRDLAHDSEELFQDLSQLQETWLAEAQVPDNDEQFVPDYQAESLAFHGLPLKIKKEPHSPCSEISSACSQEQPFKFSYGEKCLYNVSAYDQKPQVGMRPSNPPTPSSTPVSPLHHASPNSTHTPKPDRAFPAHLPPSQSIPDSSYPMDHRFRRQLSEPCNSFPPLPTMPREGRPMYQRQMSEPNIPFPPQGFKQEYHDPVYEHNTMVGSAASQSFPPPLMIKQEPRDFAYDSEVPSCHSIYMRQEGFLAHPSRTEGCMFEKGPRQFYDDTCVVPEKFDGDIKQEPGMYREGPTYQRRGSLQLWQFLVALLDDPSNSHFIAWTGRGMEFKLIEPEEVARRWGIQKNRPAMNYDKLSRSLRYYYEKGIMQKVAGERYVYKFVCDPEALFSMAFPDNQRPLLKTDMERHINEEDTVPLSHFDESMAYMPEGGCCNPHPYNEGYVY
# Summary of the method: as §1
sequence,measurement,setting,value
GCTCGA,binding signal,FLI1,"1.22 fold enrichment (6-mer frequency, TF over GST control)"
same,binding signal,ELK1,"1.12 fold enrichment (6-mer frequency, TF over GST control)"
same,binding signal,GABPA,"1.15 fold enrichment (6-mer frequency, TF over GST control)"
same,binding signal,ERG,"1.2 fold enrichment (6-mer frequency, TF over GST control)"
same,binding signal,ELF1,"1.21 fold enrichment (6-mer frequency, TF over GST control)"
same,binding signal,EHF,"1.19 fold enrichment (6-mer frequency, TF over GST control)"
same,binding signal,SPI1,"1.22 fold enrichment (6-mer frequency, TF over GST control)"
same,binding signal,SPIB,"1.24 fold enrichment (6-mer frequency, TF over GST control)"
same,binding signal,ELK3,"1.13 fold enrichment (6-mer frequency, TF over GST control)"
same,binding signal,FEV,"1.25 fold enrichment (6-mer frequency, TF over GST control)"
same,binding signal,ETV5,"1.22 fold enrichment (6-mer frequency, TF over GST control)"
same,binding signal,HSF1,"1.74 fold enrichment (6-mer frequency, TF over GST control)"
same,binding signal,SPIC,"1.31 fold enrichment (6-mer frequency, TF over GST control)"
same,binding signal,ELF4,"1.25 fold enrichment (6-mer frequency, TF over GST control)"
same,binding signal,ELK4,"1.29 fold enrichment (6-mer frequency, TF over GST control)"
same,binding signal,ETV2,"1.07 fold enrichment (6-mer frequency, TF over GST control)"
same,binding signal,ELF3,"1.24 fold enrichment (6-mer frequency, TF over GST control)"
same,binding signal,CRX,"1.17 fold enrichment (6-mer frequency, TF over GST control)"
same,binding signal,ETV1,"1.07 fold enrichment (6-mer frequency, TF over GST control)"
